Source: PubChem BioAssay
TNF necrop inh: TNF-alpha cell death inhibition in Jurkat FADD-/- cells | Jurkat FADD-/- TNF necroptosis rescue, ATP luminescence, 24 h; 0 = TNF only, 100 = no-TNF cells | activation (protection from cell death), % at 10 µM | actives 0.068% (n = 220,000);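 active = activation, meaning protection from cell death, of at least 50% relative to plate controls; inactive = activation below 50%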;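 note: necroptosis triggered by 40 ng/mL TNF-alpha added together with compound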
HSV replic up: HSV replication enhancement. actives 0.005% (n = 220,000). HSV replication augmentation in cells, fold increase. maximum fold increase; in the data active = maximum fold increase above about 1.5; inconclusive = no clear call, values can overlap the other calls; tested in PC3 cells
S1P4 ag: agonists of human S1P4 receptor. O95977. S1P4-expressing cell line, agonist reporter assay. activation, % at 4.98 µM. actives 0.35% (n = 220,000). AID 1509; in the data active = activation above about 11%;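 note: 0% = DMSO vehicle and 100% = reference agonist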
Target sequence (O95977 whole entry, looked up): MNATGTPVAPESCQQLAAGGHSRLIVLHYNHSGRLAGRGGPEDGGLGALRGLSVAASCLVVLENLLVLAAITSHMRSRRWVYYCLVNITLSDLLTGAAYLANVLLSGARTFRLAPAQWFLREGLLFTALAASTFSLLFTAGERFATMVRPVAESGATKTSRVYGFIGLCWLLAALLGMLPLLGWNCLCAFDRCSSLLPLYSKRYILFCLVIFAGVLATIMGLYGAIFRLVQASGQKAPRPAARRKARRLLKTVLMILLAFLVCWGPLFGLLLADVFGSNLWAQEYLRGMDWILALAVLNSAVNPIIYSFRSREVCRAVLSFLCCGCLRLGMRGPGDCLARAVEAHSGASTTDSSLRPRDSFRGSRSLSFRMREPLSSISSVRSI
S1P4 antag: blocks the human S1P4 receptor; inhibition, % at 4.98 µM; S1P4-expressing cells, antagonist mode, reporter read-out; O95977; actives 0.26% (n = 220,000); AID 1510; in the data active = inhibition above about 29%;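 note: 0% = wells stimulated with agonist and 100% = vehicle wells without agonist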
zVAD death inh: L929 zVAD cell death inhibition. L929 zVAD necroptosis rescue, ATP luminescence, 24 h; with zVAD 60 µM. viability rescue, % at 10 µM. actives 0.38% (n = 220,000). AID 1377;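 active = activation, scaled between plate controls, above about 75%, limit read from the data; inactive = activation under that limit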;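 note: 0% = zVAD with DMSO and 100% = DMSO alone without zVAD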
Hsp70 act: Hsp70 transcriptional activation, primary screen. activation, % at 10 µM. actives 0.04% (n = 200,000). HeLa Hsp70 promoter luciferase reporter, luminescence; scaled: vehicle 0, proteasome-inhibitor control 100%;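 active = activation above the mean across all tested compounds plus 3 SD, cutoff set per campaign, cut at about 5.5% in these data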;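 note: 100% = MG132 at 30 µM as the positive control and 0% = DMSO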
S1P4 agonist cf: human S1P4 agonism, confirmation | shares compounds with S1P4 ag | S1P4 agonist cell-based reporter assay | activation, % at 4.98 µM | actives 7% (n = 740); in the data active = activation above about 12%;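 note: 0% = vehicle and 100% = full reference agonist response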
S1P1 ag: counter-screen for S1P4 agonists: agonists of human S1P1 | shares compounds with S1P4 ag | S1P1 agonist cell-based assay, activation | activation, % at 4.98 µM | actives 4% (n = 740); in the data active = activation above about 21%;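 note: 0% = vehicle wells and 100% = reference agonist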
Active calls of the source: *; i = inactive; ? = inconclusive; · = no result shown. Only some compounds are listed: those with a hit (about 1% of all), similar ones and a draw of the others.

SMILES	TNF necrop inh	HSV replic up	S1P4 ag	S1P4 antag	zVAD death inh	Hsp70 act	S1P4 agonist cf	S1P1 ag
CCCNC(=O)NNC(=O)c1ccc(F)cc1	1	i	0	4	0	0	·	·
CCN(CC)S(=O)(=O)c1ccc2c(c1)c(=O)c(C(=O)NCc1ccco1)cn2C	0	i	1	3	0	0	·	·
CC(C)(C)n1nnnc1C(c1cccc(C(F)(F)F)c1)N1CCC(O)CC1 (stereo not drawn)	0	i	-2	4	-1	0	·	·
CC(/C=N/NC(=O)c1cc(-c2ccc(C)o2)[nH]n1)=C\c1ccccc1	0	i	17*	-10	3	0	-2	1
C=C1C(C(=O)Nc2ccccc2)C1C(=O)Nc1ccccc1 (stereo not drawn)	2	i	2	-21	-1	·	·	·
COc1ccc(CNC(=O)c2sc3nc4c(c(C(F)(F)F)c3c2N)CCC4)cc1	2	i	196*	-16	3	0	-2	-9
Cc1ccc(OCC(=O)N/N=C/c2ccc3c(c2)OCO3)cc1C	0	i	12*	13	2	0	-2	1
O=c1c(Br)c(N2CCCC2)cnn1-c1ccccc1	0	i	-2	-8	0	0	·	·
CCOC(=O)Cc1csc(NC(=O)CC)n1	2	i	1	-11	1	0	·	·
O=S(=O)(NC1CCCCC1Oc1ccccc1)c1ccc(Cl)cc1 (stereo not drawn)	0	i	-1	-17	0	0	·	·
CCCNS(=O)(=O)c1cc(Cl)ccc1OC	1	i	17*	1	14	0	-1	-2
CCOC(=O)c1cn(CC)c2cc(N3CCOCC3)c(F)cc2c1=O	-5	i	14*	-5	1	0	-2	-3
O=S(=O)(c1ccc(Oc2ccc(S(=O)(=O)N(CCO)CCO)cc2)cc1)N(CCO)CCO	2	·	-2	-11	1	0	·	·
COC(=O)c1cc(C)ccc1OCc1ccc([N+](=O)[O-])cc1	1	i	0	-2	1	·	·	·
COCCNC(=O)Cn1c(=O)n(CCCCCC(=O)Nc2ccccc2)c(=O)c2sccc21	2	i	21*	1	0	0	-2	-3
O=C(O)c1ccc(/C=N/Nc2cccc(C(F)(F)F)c2)cc1	-1	i	1	5	3	0	·	·
Cc1nccc2[nH]c(=O)c(C(=O)NC(C)CCc3ccccc3)cc12 (stereo not drawn)	1	i	24*	-7	-1	0	-3	-4
Cc1cccc(C)c1Nc1nnc(SCC(=O)c2ccc(Br)s2)s1	1	i	34*	-13	3	0	-2	-1
COc1cccc(/C=N/Nc2nnc(C)n2N)c1OCc1ccccc1Cl	-1	i	1	-14	2	0	·	·
CCOC(=O)C1(Cc2ccc(Cl)cc2)CCN(C(=O)CCc2ccncc2)CC1	2	i	19*	-3	-1	0	-1	0
COC(=O)c1cc(NS(=O)(=O)c2ccc(NC(C)=O)cc2)ccc1Cl	3	i	3	-4	2	·	·	·
COc1ccc2nc(NC3=NC(C(=O)Nc4ccc(C)cc4)CC(=O)N3)nc(C)c2c1 (stereo not drawn)	0	i	38*	-15	0	0	-1	-2
CC(Nc1ccc2c(c1)OCCO2)C(=O)N1c2ccccc2CC1C (stereo not drawn)	0	i	16*	-8	2	0	29*	-1
CCOC(=O)Cc1csc(NC(=O)CSc2nc(N)c3c(C)c(C)sc3n2)n1	-2	i	24*	-9	0	0	-1	-3
Cc1ccc(N=C2NC(=O)/C(=C/c3cccn3C)S2)cc1C	-4	i	1	-1	4	·	·	·
SMILES	TNF necrop inh	HSV replic up	S1P4 ag	S1P4 antag	zVAD death inh	Hsp70 act	S1P4 agonist cf	S1P1 ag
C=CCN1C(=O)CS/C1=N\S(=O)(=O)c1ccc(Cl)cc1	2	?	11*	-4	1	0	-2	-3
COc1cc(C)nc(Nc2nc(C)c(C(C)=O)s2)n1	-4	i	12*	-16	7	0	-3	0
CCOC(=O)/C=c1\s/c(=C(\C#N)C(=O)OCC)n(-c2ccccc2)c1=O	0	i	160*	-2	-1	0	-2	-6
CCOC(=O)c1ccc2c(c1)C(=O)N(C1CCCCC1)C2=O	0	i	25*	-17	2	0	-2	4
CCOc1ccc(C(CC(=O)O)NC(=O)COc2ccccc2)cc1OC (stereo not drawn)	0	i	44*	-20	1	0	-3	-8
O=C(N/N=C\c1ccc(O)c([N+](=O)[O-])c1)c1ccccc1-n1cccc1	1	i	16*	-26	0	0	-2	1
CN(C)c1ccnc(NCc2ccccc2)c1C#N	0	i	-1	-14	0	0	·	·
CCN(CC)CCN1C(=O)C(O)=C(C(=O)c2cc3cccc(OC)c3o2)C1c1ccc(F)cc1 (stereo not drawn)	1	i	0	-2	1	·	·	·
CN(C1=C(N2CCCCC2)C(=O)c2ccccc2C1=O)c1ccccc1	-3	i	12*	-30	0	0	-2	-5
CC(C)(C)c1ccc(/C=C2\SC(=O)N(CCNC(=O)c3cccc(S(=O)(=O)N4CCOCC4)c3)C2=O)cc1	0	i	1	-13	1	0	·	·
CN(C)CCCNS(=O)(=O)c1ccc(N2CCC(c3ccc(Cl)cc3)=N2)cc1	-15	i	96*	-68	-4	0	59*	153*
CC1=Nc2ccccc2/C1=C/c1c(N)n2c(S(=O)(=O)CC(C)C)nsc2nc1=O	0	i	20*	-4	-1	0	-2	-2
Cn1cnnc1SCC(=O)Nc1ccc(Cl)c(S(=O)(=O)N2CCOCC2)c1	1	i	0	-28	0	0	·	·
CCc1ccc(-c2csc(NC(=O)c3cccnc3)n2)cc1	-4	i	1	-18	1	0	·	·
Cc1cc(C(=O)NCc2cccnc2)no1	3	i	11*	-9	1	0	-1	-6
COc1ccccc1-c1cc(C(F)(F)F)nc(S(=O)(=O)CCCC(=O)NC(C)C)n1	-11	i	0	-5	0	0	·	·
CC(=O)Nc1nonc1NC(C)=O	1	i	-1	-5	1	0	·	·
CN(CCCC(=O)NC1CC(C)(C)NC(C)(C)C1)S(=O)(=O)c1ccc([N+](=O)[O-])cc1	0	i	0	-17	0	0	·	·
